Assay [1] has as its target human Vitamin D Receptor (VDR), VDR (gene 7421) (UniProt P11473). The assay can be described thus: ATG_VDR_TRANS: Attagene TRANS-FACTORIAL HepG2 Assay for human Vitamin D Receptor (VDR) (AID 2283022; active = hit-call score of the fitted dose curve at least 0.9, where 1 is the maximum). The procedure, abridged:
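RT-PCR/capillary electrophoresis read-out of reporter mRNA induction in transiently transfected HepG2; 24 h dosing; chimeric NR-Gal4 (TRANS format); gain-of-signal fit against DMSO baseline.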

Assay [2] in a line: BSK_3C_SRB: Viability Assessment in the BioMAP Diversity Plus: 3C Assay (AID 2283023).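 Also: fitted both ways against DMSO so a hit may be signal rise or drop.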 The following applies: primary human endothelial cells (HUVEC). In short, it runs like this:
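HUVEC, 24 h post-dose; 10% TCA fix, 0.1% SRB stain, A560 nm. Bidirectional curve fit vs DMSO negative control.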

Read-out in assay [3]: Matrix Metallopeptidase 1 (MMP1), MMP1 (gene 4312)
The assay can be described thus: BSK_BE3C_MMP1: BioMAP Diversity Plus: BE3C Assay for Matrix Metallopeptidase 1 (MMP1) Biomarker Activity (AID 2283024). Particulars: primary human bronchial epithelial cells; actives raise or lower the signal. In short, it runs like this: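 MMP1 signal, measured by ELISA after a 24 h chemical exposure of human primary bronchial epithelial cells, is analysed with bidirectional fitting using DMSO as negative control.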

Assay [4] can be described thus: BSK_3C_Vis: BioMAP Diversity Plus: 3C Assay for Morphology Visualization (AID 2283025).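 Also: fitted both ways so gain or loss versus DMSO counts.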 Particulars: primary human endothelial cells (HUVEC). The procedure, abridged: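 Morphology read by light microscopy serves as a background control for the multiplexed 3C assay in human umbilical vein endothelial cells, taken 24 h after dosing, with DMSO as the negative control and bidirectional curve fitting.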

Read-out in assay [5]: Pselectin, SELP (gene 6403)
The assay can be described thus: BSK_4H_Pselectin: BioMAP Diversity Plus: 4H Assay for Pselectin Biomarker Activity (AID 2283026). The following applies: primary human endothelial cells (HUVEC); actives raise or lower the signal. The procedure, abridged: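 Endothelial primary cells (human umbilical vein) are dosed, incubated 24 h, and assayed for surface P-selectin by ELISA; responses in either direction are fitted relative to the DMSO negative control.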

Assay [6] can be described thus: BSK_4H_SRB: Viability Assessment in the BioMAP Diversity Plus: 4H Assay (AID 2283027).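 Also: cells exposed to compound for 24 h before staining.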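 As to AC50: curves fitted both ways versus DMSO so AC50 may be loss or gain.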 Particulars: primary human endothelial cells (HUVEC). In short, it runs like this: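 Cytotoxicity read-out in primary human endothelial cells: after 24 h compound exposure, cells were TCA-fixed (10%), stained with 0.1% SRB and absorbance taken at 560 nm. Values fitted in both directions relative to DMSO.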

Assay [7] is described as follows: BSK_BE3C_SRB: Viability Assessment in the BioMAP Diversity Plus: BE3C Assay (AID 2283028).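 As to AC50: fitted both ways so AC50 may mark signal gain or loss versus DMSO.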 The following applies: primary human bronchial epithelial cells. The procedure, abridged:
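Primary human bronchial epithelium; chemical dosing, 24 h; 10% TCA fix, 0.1% SRB stain, A560; bidirectional fit vs DMSO baseline.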

Read-out in assay [8]: Thrombomodulin, THBD (gene 7056)
The assay can be described thus: BSK_3C_Thrombomodulin: BioMAP Diversity Plus: 3C Assay for Thrombomodulin Biomarker Activity (AID 2283029). The following applies: primary human endothelial cells (HUVEC); actives raise or lower the signal. In short, it runs like this:
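Endothelial cells from umbilical vein are dosed with test chemical and incubated 24 h. Thrombomodulin is then quantified by ELISA, with DMSO serving as negative control and activity baseline.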

Read-out in assay [9]: Urokinase-type plasminogen activator receptor (uPAR), PLAUR (gene 5329)
The assay can be described thus: BSK_4H_uPAR: BioMAP Diversity Plus: 4H Assay for Urokinase-type plasminogen activator receptor (uPAR) Biomarker Activity (AID 2283030). Particulars: primary human endothelial cells (HUVEC); actives raise or lower the signal. The procedure, abridged: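 HUVEC, 24 h post-dose; uPAR by ELISA; bidirectional fit vs DMSO baseline.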

Read-out in assay [10]: Vascular endothelial growth factor receptor 2 (Homo sapiens) (UniProt P35968)
The assay can be described thus: BSK_4H_VEGFRII: BioMAP Diversity Plus: 4H Assay for Vascular endothelial growth factor receptor 2 (VEGFR2) Biomarker Activity (AID 2283031).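 As to AC50: cell-surface VEGFR2 protein level quantified by ELISA.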 The following applies: primary human endothelial cells (HUVEC); actives raise or lower the signal. The procedure, abridged:
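HUVEC (human primary), 4H system; 24 h post-dose; VEGFRII by ELISA; bidirectional curve fit vs DMSO baseline; gain or loss of signal scored.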

“And” between values parts separate entries of the source, which are not always exact repeats. Equal values may be shown once. Records with an inconclusive call do not appear. A structure can be active in one record and inactive in another. The source made the active and inactive calls. The calls were made as follows, unless noted: active = hit-call score of the fitted dose curve at least 0.9, where 1 is the maximum; inactive = score below 0.9.

This is an account of results in PubChem BioAssay (EPA / NIEHS).

The term AC50 denotes the concentration at which the activity in the assay is half-maximal.

Sequence of human Vitamin D Receptor (VDR), VDR (gene 7421) (P11473 whole entry, looked up, the tested form may be a part): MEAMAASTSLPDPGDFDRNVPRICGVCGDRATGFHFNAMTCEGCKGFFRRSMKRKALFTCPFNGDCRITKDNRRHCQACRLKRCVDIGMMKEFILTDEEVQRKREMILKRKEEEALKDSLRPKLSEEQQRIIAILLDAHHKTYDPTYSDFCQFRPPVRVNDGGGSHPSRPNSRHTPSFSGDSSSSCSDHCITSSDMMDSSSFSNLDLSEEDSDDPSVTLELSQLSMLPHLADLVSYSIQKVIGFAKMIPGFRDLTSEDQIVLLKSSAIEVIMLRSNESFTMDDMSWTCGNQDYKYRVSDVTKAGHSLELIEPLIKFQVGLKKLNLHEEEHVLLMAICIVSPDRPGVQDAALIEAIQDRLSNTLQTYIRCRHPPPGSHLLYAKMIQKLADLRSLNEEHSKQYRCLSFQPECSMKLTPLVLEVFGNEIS

Consider `ClC1=C(Cl)C(Cl)(Cl)C(Cl)=C1Cl`, for which the molecule was called inactive in [1] and in assay [10]. Also, the AC50 was 5.75 µM (active) in [2]; 10.7 µM (active) in [3]; 7.95 µM (active) in [4]; 5.42 µM (active) in [5]; 6.82 µM (active) in [6]; 6.99 µM (active) in assay [7]. The AC50 in assay [8] was 10.3 µM (active); in assay [9] it was 5.91 µM (active).

Regarding `COCC(C)OCC(C)O` (stereo not given), the outcome in [2], in [3], in [5], in assay [6], in [7] and in assay [8] was inactive. In addition, the outcome in assay [9] and in assay [10] was inactive. The half-maximal activity concentration (AC50) in assay [4] is 39 µM (active).

For `OC1CCC(C2CCCCC2)CC1` (stereo not given), the molecule was called inactive in [1], in [2], in assay [3], in [4], in [5] and in [6]. Further, the outcome in assay [7], in [8], in assay [9] and in [10] was inactive.

Regarding `CCCCC(CC)COC(=O)CCCCC(=O)OCC(CC)CCCC` (stereo not given), the result in [2], in assay [3], in [4], in assay [5], in [6] and in assay [7] was inactive. Further, the result in assay [8], in assay [9] and in assay [10] was inactive.

For the molecule `O=C(O)c1ccccc1C(c1ccc(O)cc1)c1ccc(O)cc1`, the outcome in assay [2], in [3], in assay [4], in assay [5], in [6] and in assay [7] was inactive. Further, the result in [8], in [9] and in [10] was inactive.

`OCCC(F)(F)C(F)(F)C(F)(F)C(F)(F)C(F)(F)C(F)(F)F`: the AC50 in assay [2] is 57.7 µM (active); in assay [5], 46.8 µM (active); in assay [10] it was 7.51 µM (active). The result in assay [2], in [3], in assay [4], in assay [5], in [6] and in assay [7] was inactive. For the same molecule, the result in [8], in assay [9] and in assay [10] was inactive.

Consider `N#C[C@@H]1CC(F)(F)CN1C(=O)CNC1CC2CCC(C1)N2c1ncccn1` (stereo not given in full), for which the AC50 in [2] was 8.06 µM (active); in assay [4], 5.57 µM (active). Further, the outcome in assay [3], in assay [5], in assay [6], in assay [7], in [8] and in [9] was inactive. Moreover, the result in assay [10] was inactive.

Turning to `CCCCCCCCOC(=O)CCCCCCCCC(=O)OCCCCCCCC`, the result in [2], in assay [3], in assay [4], in assay [5], in [6] and in assay [7] was inactive. For the same molecule, the outcome in assay [8], in assay [9] and in assay [10] was inactive.

For `CC(C)(C)c1cccc(C(C)(C)C)c1O`, the result in assay [2], in [3], in [4], in assay [5], in [6] and in [7] was inactive. The result in assay [8], in [9] and in assay [10] was inactive.

Take `FC(F)(I)C(F)(F)C(F)(F)C(F)(F)C(F)(F)C(F)(F)I`: the AC50 in [5] was 14.6 µM (active) [middle of 5 runs]; in [7], 23.6 µM (active) [middle of 5 runs]; in assay [8] it was 30 µM (active) [middle of 4 runs]; in assay [10], 55.1 µM (active) and 7.3 µM (active). The result in assay [8] and in assay [10] was inactive.

Consider `COc1ccc([N+](=O)[O-])cc1N`, for which the result in assay [2], in assay [3], in [4], in [5], in [6] and in [7] was inactive. Further, the result in assay [8], in [9] and in [10] was inactive.

As for `CCCCOCCO`, the result in [2], in [3], in assay [4], in [5], in assay [6] and in assay [7] was inactive. In addition, the result in assay [8], in [9] and in assay [10] was inactive.

Take `CCCCCCCCCCCCN1CCCC1=O`: the result in [1], in [8] and in assay [10] was inactive. For the same molecule, the AC50 in assay [2] is 33.6 µM (active); in [3], 31.7 µM (active); in [4] it was 37.3 µM (active); in assay [5], 30 µM (active); in assay [6], 33.4 µM (active); in [7] it was 32.8 µM (active). Further, the AC50 in [9] was 34.9 µM (active).

As to `NCC(F)(F)C(F)(F)C(F)(F)C(F)(F)C(F)(F)C(F)(F)C(F)(F)F`, the molecule was classed as inactive in [1], in [2], in [3], in assay [5], in [6] and in [7]. Moreover, the outcome in assay [8], in [9] and in assay [10] was inactive. In addition, the AC50 in assay [10] was 7.22 µM (active).

For `COC(=O)CCCCC(=O)OC`, the outcome in assay [1], in assay [2], in [3], in assay [4], in assay [5] and in assay [6] was inactive. The result in [7], in assay [8], in assay [9] and in assay [10] was inactive.

With `CC[C@H](C)[C@@H](C(=O)O)n1sc2ccccc2c1=O`, the molecule was called inactive in assay [1], in assay [2], in assay [3], in [4], in [5] and in assay [6]. Further, the outcome in assay [7], in assay [8], in [9] and in assay [10] was inactive.
